This note sets out measurements from PubChem BioAssay AID686970 (National Center for Advancing Translational Sciences (NCATS), 2013).

The structures appear in SMILES notation. Among all 360,000 compounds or so, about 6,000 (1.7%) were called active. Inconclusive results (about 8%) are left out. Many of the other results were omitted from the sample, so actives are more common in it than they were. Unmarked numbers belong to inactive results. Calls follow the shape of the dose curve; as a rule, active = well fitted cell-killing curve with a large enough effect; inconclusive = small, poorly fitted or top-dose-only effect, or effect the other way; inactive = flat fitted curve, though single readings scatter.
Potency is read from the fitted curve at half-maximal effect.

This experiment is described as follows: qHTS for induction of synthetic lethality in tumor cells producing 2HG: qHTS for the HT-1080-NT fibrosarcoma cell line.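 Also: NT is the 2HG producing partner of a matched IDH1 knockdown line; nearly all actives have a fitted effect of over 55% in size.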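 As to activity, negative = less viability: 0% = DMSO-treated cells and -100% = media-only wells without cells.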 The following applies: HT-1080-NT fibrosarcoma viability, CellTiter-Glo ATP luminescence, 48 h; series mostly up to 46.1 µM; activity, negative = less viability: at the top concentration. A digest of the protocol: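 HT-1080-NT fibrosarcoma cells (2HG-overproducing), 750 cells/well in RPMI with 5% FBS, dosed after 2 h and incubated 48 h at 37C. CellTiter-Glo luminescence normalized to DMSO and no-cell wells; concentration-response curves fitted and classed.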
`COc1cccc(C(=O)Nc2nnc(S(=O)(=O)N3CCCCC3)s2)c1`: the “activity, negative = less viability” value is -9.49%. Still for that read-out and setting: under `Fc1cnc(N2CCOCC2)nc1NCc1ccccc1` stands -4.29%; under `Cc1ccc(-c2nc3ccc(Cl)cn3c2Cc2ccccc2)cc1`, 14.8%; under `O=C(CCN1CCCCC1)Nc1ccc(F)c(F)c1`, -0.559%. The same measure, in the same setting: under `COc1ccc2c(CC(=O)N3CCc4cc(OC)c(OC)cc4C3)coc2c1` stands 2.88%; under `CC(C)(C(=O)NO)c1ccccc1`, -14.5%.

As for `COc1ccc(CNC(=O)c2ccc(-c3cccnc3)c3ccoc23)cc1OC`, the “activity, negative = less viability” value was -8.56%. `CN(C)C(CNC(=O)Cc1ccc([N+](=O)[O-])cc1)c1ccccc1` (configuration not stated): the “activity, negative = less viability” value is -3.4%. Take `Cc1ccccc1S(=O)(=O)NC(=O)C1(C)CCN1C(=O)C1(c2ccccc2)CCCC1` (configuration not stated): the “activity, negative = less viability” value was 13.7%. On to `COc1ccc(CN2C(=O)C(CC(=O)NC3CCCCC3)CC(C(=O)N3CCOCC3)=C2C)cc1` (configuration not stated), for which the “activity, negative = less viability” value was 11.3%. `CC(=O)Nc1ccc(CNc2nc(NCCN(C)C)nc3cc(-c4ccccc4)sc23)cc1`: the Potency was 11.6 µM (active). With `C[C@H](O)[C@@H]1C(=O)N2CCc3c([nH]c4ccccc34)[C@@H]2C[C@@H]1N(C)C(=O)Nc1ccc(F)cc1`, the “activity, negative = less viability” value is -4.19%.

On to `Cc1ccc(Cl)cc1-c1ccc(/C=N/n2cnnc2)o1`, for which the “activity, negative = less viability” value was -2.27%. Still for that read-out and setting: under `COc1ccc(CCNC(=O)Nc2ccc3c(c2)c(=O)n(C)n3C)cc1OC` stands 18.5%; under `CN(C)CCN1CCN(c2cc(-c3cccc(Cl)c3)nc3ccnn23)CC1`, -16.2%. As to `Cc1nc2c(OCc3ccc(Cl)cc3Cl)cccn2c1N(C)CC1CC1`, the Potency was 13 µM (active). As to `C#Cc1cc(N2CCN(C(=O)c3ccoc3)CC2)n2nc(-c3cccc(Cl)c3)cc2n1`, the Potency is 14.6 µM (active).

Turning to `COc1ccc(NC(=O)C(Br)C(C)C)cc1` (configuration not stated), the “activity, negative = less viability” value is 2.27%. `CCc1nc2ccc(C(=O)NC3CCN(Cc4ccccc4)CC3)cn2c1N(CC)CCOC`: the “activity, negative = less viability” value was 3%. On to `Cc1onc(-c2c(Cl)cccc2Cl)c1C(=O)c1c[nH]c(C(=O)NC2CC2)c1`, for which the “activity, negative = less viability” value is -5.57%. The same measure, in the same setting: under `CCc1nc2c(OCCOc3ccccc3)cccn2c1N(C)C(=O)c1cccs1` stands 12.8%; under `CCC(c1nc2ccccc2[nH]1)n1c(=O)c(-c2cccs2)nc2ccccc21` (configuration not stated), -22.6%.
